Test results taken from PubChem BioAssay (NCATS).
Inconclusive results are not listed. Active and inactive are the calls of the source. Unless noted, calls follow the shape of the dose curve; as a rule, active = well fitted curve in the direction sought with a large enough effect; inconclusive = small, poorly fitted or top-dose-only effect, or another doubt; inactive = no such curve, though single readings can be large; an effect the other way counts as inactive or inconclusive.

Columns and labels:
[1] = biological target: 3',5'-cyclic-AMP phosphodiesterase 4B (Homo sapiens) (UniProt Q07343); assay: qHTS Assay for Inhibitors of PDE-IV (AID 607; active = well fitted activation curve with a large enough effect in the main read-out, with a control signal flat, not every such curve was filed as active; also: % of control where 0% means no effect)
In short: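 The readout is membrane depolarisation from a cAMP-sensing CNG channel, detected with a potential dye at ex 535/em 590. Cells were HEK293-derived (endogenous PDE-IV) at 1000 cells/well, titrated up to 22.9 uM final.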

[2] = Cell Viability - Mesenchymal (AID 546); settings: mesenchymal cells viability, qHTS; activity change, negative = cytotoxicity: at 91.7 µM (top of the series);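 also: cells exposed to compound for 40 hours before reading; 0% = DMSO only and -100% = 100 µM tamoxifen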
In short: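 Human renal mesenchymal cells (glomerulus-derived), 1000 cells/well, 5 hr 37 °C pre-incubation; compound 40 hr, 37 °C; CellTiter-Glo, 20 min RT; luminescence; AC50 via Hill equation.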

[3] = Cellular Toxicity (caspase-3) HepG2 (AID 654);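 also: cells exposed to compound for 16 hours before reading; 0% = DMSO alone and 100% = caspase signal from 100 µM tamoxifen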
In short: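 Concentration-response AC50 values reflect caspase-3/7 induction in HepG2 cells after 16 hours of compound exposure, quantified by luminescence from liberated aminoluciferin and referenced to 100 uM tamoxifen as full stimulation.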

[4] = Cellular Toxicity (caspase-3) Jurkat (AID 655);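 also: cells exposed to compound for 16 h at 37 °C before reading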
In short: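 qHTS in human Jurkat T-cell leukemia line: 16 hr compound treatment at 37 °C, caspase-3/7 activity measured by Caspase-Glo luminescence. AC50 derived from Hill equation.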

[5] = Cellular Toxicity (caspase-3) HUV-EC-C (AID 656);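 also: 0% = DMSO basal and 100% = 100 µM tamoxifen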
In short: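 Concentration-dependent caspase 3/7 induction was assessed in HUV-EC-C cells exposed for 16 hours. Data scaled between DMSO and tamoxifen (100 uM) controls.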

[6] = Cellular Toxicity (caspase-3) SHSY5Y (AID 657)
In short: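 Readout: caspase-cleaved peptide-aminoluciferin substrate driving luciferase light in SH-SY5Y neuroblastoma cells after 16 h treatment. Response normalized to DMSO and 10 uM staurosporine controls.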

[7] = Cellular Toxicity (caspase-3) BJ (AID 658);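 also: 0% = DMSO basal and 100% = 10 µM staurosporine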
In short: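 qHTS, BJ fibroblasts, 1000 cells/well; 5 hr preincubation, 16 hr compound, 37 °C; Caspase-Glo 3/7 reagent, 1 hr RT; luminescence. DMSO = 0%, 10 uM staurosporine = 100%. Hill-equation AC50.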

[8] = Cellular Toxicity (caspase-3) MRC-5 (AID 659); settings: Potency: caspase-3 activation;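 also: 0% = DMSO basal and 100% = 10 µM staurosporine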
In short: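 MRC-5 fibroblasts, 1500/well; 16 h cpd, 37 °C; Caspase-Glo 3/7, 1 h RT; lumi read. Norm: DMSO = 0%, 10 uM staurosporine = 100%. Hill-fit AC50 from qHTS conc-response.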

[9] = Cellular Toxicity (caspase-3) Mesangial (AID 660);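 also: combined caspase 3 and 7 activity read by Caspase-Glo luminescence; cells exposed to compound for 16 h before the caspase read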
In short: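 AC50 values come from Hill-equation fits of caspase 3/7 activation, measured as Caspase-Glo luminescence in human glomerular mesangial cells exposed to compound for 16 h at 37 °C; 100% set by 100 uM tamoxifen.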

[10] = Cellular Toxicity (caspase-3) SK-N-SH (AID 661);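 also: 0% = DMSO basal and 100% = 10 µM staurosporine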
In short: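 Apoptosis readout in SK-N-SH neuroblastoma: Caspase-Glo 3/7 luminescence following 16 hr treatment in complete culture medium. Normalization used DMSO and 10 uM staurosporine controls.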

Chain of 3',5'-cyclic-AMP phosphodiesterase 4B (Homo sapiens) (Q07343 whole entry, looked up): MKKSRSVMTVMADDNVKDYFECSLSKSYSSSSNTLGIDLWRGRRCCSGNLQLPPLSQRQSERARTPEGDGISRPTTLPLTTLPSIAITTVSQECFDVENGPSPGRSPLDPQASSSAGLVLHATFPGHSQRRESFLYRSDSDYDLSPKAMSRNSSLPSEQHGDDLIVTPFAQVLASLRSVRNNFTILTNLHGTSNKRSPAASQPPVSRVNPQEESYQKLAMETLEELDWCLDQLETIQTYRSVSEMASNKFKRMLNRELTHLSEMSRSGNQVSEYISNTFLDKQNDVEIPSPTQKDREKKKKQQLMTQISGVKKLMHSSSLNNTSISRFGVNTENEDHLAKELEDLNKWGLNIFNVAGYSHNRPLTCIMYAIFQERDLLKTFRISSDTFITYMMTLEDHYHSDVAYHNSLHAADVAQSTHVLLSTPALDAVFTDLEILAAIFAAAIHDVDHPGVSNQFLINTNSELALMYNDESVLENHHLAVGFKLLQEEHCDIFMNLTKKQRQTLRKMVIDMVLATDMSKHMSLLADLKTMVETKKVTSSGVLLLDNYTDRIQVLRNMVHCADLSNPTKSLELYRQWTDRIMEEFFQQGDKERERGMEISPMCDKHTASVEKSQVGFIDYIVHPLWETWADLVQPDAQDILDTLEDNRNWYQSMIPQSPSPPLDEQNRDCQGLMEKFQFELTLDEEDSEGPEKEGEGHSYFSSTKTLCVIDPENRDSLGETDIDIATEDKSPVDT

CCOC(=O)n1ccn(C)c1=S
inactive: outcome [1]

CC(O)(P(=O)(O)O)P(=O)(O)O
inactive: outcome [1]

CC(=O)Oc1ccc(C(c2ccc(OC(C)=O)cc2)c2ccccn2)cc1
inactive: activity change, negative = cytotoxicity [2] -3.78% | Potency [3] | Potency [4] | outcome [5] | Potency [6] | outcome [7] | Potency [8] | outcome [9] | Potency [10]

C=CCc1ccc(O)c(OC)c1
inactive: activity change, negative = cytotoxicity [2] 5.14% | Potency [3] | Potency [4] | outcome [5] | Potency [6] | outcome [7] | Potency [8] | outcome [9] | Potency [10]

C=C(CC)C(=O)c1ccc(OCC(=O)O)c(Cl)c1Cl
inactive: activity change, negative = cytotoxicity [2] -21.9% | outcome [1] | Potency [3] | Potency [4] | outcome [5] | Potency [6] | outcome [7] | Potency [8] | outcome [9] | Potency [10]

Cc1cc(=O)n(-c2ccccc2)n1C
inactive: outcome [1]

CN(C(=O)CN(CCO)CC(=O)N(C)C(C)(C)Cc1ccccc1)C(C)(C)Cc1ccccc1
inactive: outcome [1]

CN(C)/N=N/c1nc[nH]c1C(N)=O
inactive: activity change, negative = cytotoxicity [2] -2.47% | Potency [3] | Potency [4] | outcome [5] | Potency [6] | outcome [7] | Potency [8] | outcome [9] | Potency [10]

Cc1ccnc(NS(=O)(=O)c2ccc(N)cc2)n1
inactive: outcome [1]

Nc1ccc(C(=O)O)cc1
inactive: activity change, negative = cytotoxicity [2] -3.72% | Potency [3] | Potency [4] | outcome [5] | Potency [6] | outcome [7] | Potency [8] | outcome [9] | Potency [10]

CC/C(=C(/CC)c1ccc(O)cc1)c1ccc(O)cc1
inactive: activity change, negative = cytotoxicity [2] -3% | Potency [3] | Potency [4] | outcome [5] | Potency [6] | outcome [7] | Potency [8] | outcome [9] | Potency [10]

NCCc1ccn[nH]1
inactive: outcome [1]

O=C1OC(c2ccc(O)cc2)(c2ccc(O)cc2)c2ccccc21
inactive: activity change, negative = cytotoxicity [2] -12.7% | Potency [3] | Potency [4] | outcome [5] | Potency [6] | outcome [7] | Potency [8] | outcome [9] | Potency [10]
